Tests used:
Test in all cases: log2 ratio of Biotin-Ahx-Ub-VS probe labelling (fragment/DMSO); higher = less target engagement (more negative = stronger competition), active = hit call of the paper (q ≤ 0.05, log2 ratio ≤ -1)
Conditions in all cases: compound concentration: 200 uM; treatment time: 3 h
USP42 = molecular target: T1, USP42 (UniProt Q9H9J4)
T1 sequence (whole entry): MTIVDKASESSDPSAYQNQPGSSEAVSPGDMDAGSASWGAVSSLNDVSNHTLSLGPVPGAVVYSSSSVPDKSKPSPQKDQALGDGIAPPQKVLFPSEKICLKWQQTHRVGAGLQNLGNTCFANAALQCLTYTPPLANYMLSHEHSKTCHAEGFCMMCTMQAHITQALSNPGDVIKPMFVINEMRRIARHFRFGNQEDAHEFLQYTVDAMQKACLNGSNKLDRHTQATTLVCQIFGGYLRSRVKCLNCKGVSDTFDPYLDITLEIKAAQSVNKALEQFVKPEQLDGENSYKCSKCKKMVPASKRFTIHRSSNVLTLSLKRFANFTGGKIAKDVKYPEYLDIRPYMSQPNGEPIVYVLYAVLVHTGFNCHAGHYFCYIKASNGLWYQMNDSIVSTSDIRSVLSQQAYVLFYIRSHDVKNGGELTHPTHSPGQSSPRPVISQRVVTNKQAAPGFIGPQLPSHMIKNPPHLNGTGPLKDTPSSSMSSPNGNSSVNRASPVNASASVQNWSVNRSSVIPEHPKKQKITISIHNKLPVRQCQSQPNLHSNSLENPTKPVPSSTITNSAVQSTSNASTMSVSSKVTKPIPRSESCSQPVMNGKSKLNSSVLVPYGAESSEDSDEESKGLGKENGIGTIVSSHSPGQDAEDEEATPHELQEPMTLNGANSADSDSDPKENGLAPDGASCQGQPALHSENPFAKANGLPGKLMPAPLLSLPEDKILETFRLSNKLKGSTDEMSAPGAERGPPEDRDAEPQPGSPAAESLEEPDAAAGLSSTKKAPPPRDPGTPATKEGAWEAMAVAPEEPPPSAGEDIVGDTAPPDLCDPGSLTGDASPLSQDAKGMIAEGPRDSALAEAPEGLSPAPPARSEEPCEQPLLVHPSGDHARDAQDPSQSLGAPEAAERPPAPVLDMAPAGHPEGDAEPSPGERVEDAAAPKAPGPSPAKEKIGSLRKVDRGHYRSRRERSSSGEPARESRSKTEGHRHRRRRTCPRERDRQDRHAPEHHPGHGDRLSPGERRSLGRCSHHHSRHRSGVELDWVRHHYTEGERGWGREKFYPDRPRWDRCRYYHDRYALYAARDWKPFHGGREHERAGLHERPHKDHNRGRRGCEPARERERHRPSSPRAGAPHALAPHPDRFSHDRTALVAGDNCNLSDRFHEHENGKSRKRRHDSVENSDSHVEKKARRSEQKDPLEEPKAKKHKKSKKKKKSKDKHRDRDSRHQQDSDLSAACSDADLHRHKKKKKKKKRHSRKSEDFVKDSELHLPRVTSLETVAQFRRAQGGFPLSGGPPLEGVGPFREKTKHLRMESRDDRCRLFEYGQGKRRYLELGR
Procedure, shortened: (§1)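 HEK293T lysate in Tris/CHAPS/IGEPAL buffer with protease inhibitors (495 µg per sample) was given fragment at 200 µM or vehicle for 3 h, in triplicate. It then received Biotin-Ahx-Ub-VS at 0.5 µM final for 1 h. Labelled DUBs were NeutrAvidin-enriched, digested with LysC and trypsin, and run by diaPASEF LC-MS/MS. Values are average log2 fragment/vehicle ratios by unpaired t-test on global-median-normalised Spectronaut quantities of proteins with ≥2 unique peptides.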

USP46 = USP46 (UniProt P62068)
Procedure, shortened: as §1

USP47 = molecular target: T2, USP47 (UniProt Q96K76)
T2 sequence (whole entry): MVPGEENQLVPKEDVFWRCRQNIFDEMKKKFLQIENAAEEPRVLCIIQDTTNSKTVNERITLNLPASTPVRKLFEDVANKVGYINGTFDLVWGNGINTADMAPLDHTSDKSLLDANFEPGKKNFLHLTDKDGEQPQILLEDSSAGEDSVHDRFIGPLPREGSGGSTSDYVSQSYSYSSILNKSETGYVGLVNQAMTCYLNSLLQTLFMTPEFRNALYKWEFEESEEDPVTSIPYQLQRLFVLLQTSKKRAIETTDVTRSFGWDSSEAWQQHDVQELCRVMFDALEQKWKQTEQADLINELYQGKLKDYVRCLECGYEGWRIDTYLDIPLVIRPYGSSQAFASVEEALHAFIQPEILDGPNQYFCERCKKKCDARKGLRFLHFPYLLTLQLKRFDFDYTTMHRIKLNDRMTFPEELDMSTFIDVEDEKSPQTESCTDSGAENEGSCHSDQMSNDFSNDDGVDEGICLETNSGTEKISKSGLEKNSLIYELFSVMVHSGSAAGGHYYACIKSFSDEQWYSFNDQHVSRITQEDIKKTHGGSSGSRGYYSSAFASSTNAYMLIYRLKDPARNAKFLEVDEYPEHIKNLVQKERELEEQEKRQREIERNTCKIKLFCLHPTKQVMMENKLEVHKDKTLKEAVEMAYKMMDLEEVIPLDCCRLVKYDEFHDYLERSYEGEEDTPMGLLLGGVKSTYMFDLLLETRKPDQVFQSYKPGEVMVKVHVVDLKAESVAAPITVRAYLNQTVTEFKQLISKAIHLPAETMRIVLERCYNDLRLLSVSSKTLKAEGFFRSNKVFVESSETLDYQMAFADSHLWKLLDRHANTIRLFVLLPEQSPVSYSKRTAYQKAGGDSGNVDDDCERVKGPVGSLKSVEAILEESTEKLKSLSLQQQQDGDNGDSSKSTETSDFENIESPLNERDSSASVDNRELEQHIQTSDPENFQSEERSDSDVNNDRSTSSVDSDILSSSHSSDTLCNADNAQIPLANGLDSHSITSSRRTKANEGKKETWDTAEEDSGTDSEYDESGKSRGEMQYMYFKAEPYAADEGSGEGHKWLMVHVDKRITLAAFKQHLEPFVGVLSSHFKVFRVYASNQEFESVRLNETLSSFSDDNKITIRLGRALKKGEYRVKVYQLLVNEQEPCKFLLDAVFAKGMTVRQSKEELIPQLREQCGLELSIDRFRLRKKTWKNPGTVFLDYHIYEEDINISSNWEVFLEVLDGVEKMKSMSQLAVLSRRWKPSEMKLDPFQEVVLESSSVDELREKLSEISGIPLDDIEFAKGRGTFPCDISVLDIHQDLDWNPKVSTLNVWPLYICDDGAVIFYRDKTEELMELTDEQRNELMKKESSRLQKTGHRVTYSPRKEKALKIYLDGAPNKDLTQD
Procedure, shortened: as §1

USP48 = molecular target: T3, USP48 (UniProt Q86UV5)
T3 sequence (whole entry): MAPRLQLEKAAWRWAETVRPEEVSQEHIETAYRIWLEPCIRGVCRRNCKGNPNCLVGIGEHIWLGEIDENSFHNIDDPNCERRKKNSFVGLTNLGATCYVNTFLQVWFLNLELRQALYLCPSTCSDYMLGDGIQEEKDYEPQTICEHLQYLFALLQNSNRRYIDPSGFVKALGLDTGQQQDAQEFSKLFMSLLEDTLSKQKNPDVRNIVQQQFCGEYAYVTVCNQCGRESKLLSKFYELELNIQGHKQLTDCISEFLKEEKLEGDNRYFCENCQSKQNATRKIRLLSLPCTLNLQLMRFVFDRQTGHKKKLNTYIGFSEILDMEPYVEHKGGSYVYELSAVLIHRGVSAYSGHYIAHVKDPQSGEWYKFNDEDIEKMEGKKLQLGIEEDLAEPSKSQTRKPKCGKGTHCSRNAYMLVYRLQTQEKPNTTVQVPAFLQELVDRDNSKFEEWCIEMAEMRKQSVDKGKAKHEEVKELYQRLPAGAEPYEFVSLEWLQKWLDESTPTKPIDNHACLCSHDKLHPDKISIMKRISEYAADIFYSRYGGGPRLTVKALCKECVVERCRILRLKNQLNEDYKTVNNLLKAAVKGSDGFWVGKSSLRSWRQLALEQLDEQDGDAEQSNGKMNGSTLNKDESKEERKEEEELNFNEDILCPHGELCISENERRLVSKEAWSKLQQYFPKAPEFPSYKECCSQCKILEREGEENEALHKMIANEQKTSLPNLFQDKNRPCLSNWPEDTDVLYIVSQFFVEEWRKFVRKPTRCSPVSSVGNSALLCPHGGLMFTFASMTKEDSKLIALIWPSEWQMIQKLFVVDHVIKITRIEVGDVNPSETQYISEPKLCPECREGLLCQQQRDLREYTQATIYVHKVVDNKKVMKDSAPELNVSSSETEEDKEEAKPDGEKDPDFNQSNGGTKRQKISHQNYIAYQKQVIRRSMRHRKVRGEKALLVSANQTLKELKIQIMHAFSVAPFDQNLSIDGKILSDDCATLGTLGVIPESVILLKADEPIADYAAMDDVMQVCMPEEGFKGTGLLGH
Procedure, shortened: as §1

USP5 = molecular target: T4, USP5 (UniProt P45974)
T4 sequence (whole entry): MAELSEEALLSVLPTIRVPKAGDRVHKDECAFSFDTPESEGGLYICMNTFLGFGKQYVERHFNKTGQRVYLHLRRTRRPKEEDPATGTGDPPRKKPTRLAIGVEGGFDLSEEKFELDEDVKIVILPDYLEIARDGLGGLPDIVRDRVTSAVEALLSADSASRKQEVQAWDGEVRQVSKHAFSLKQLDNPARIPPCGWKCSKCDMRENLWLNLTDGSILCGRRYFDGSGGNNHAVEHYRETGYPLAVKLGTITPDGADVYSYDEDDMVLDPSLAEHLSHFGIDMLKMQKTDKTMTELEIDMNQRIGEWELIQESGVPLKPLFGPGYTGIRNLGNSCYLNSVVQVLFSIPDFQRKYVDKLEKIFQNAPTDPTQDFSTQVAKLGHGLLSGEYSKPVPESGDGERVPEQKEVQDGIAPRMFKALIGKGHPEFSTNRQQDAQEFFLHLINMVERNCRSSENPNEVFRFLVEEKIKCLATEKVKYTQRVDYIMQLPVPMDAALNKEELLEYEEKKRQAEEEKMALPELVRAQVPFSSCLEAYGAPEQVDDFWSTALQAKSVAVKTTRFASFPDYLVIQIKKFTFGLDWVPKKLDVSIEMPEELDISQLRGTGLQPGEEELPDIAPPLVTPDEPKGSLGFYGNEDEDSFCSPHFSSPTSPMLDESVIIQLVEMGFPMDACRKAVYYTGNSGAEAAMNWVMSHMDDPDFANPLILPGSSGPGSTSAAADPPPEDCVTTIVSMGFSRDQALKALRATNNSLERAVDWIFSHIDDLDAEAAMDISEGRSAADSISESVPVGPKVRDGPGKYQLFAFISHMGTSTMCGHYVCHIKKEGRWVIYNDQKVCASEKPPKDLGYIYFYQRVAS
Procedure, shortened: as §1

USP54 = USP54 (UniProt Q70EL1)
Procedure, shortened: as §1

USP7 = USP7 (UniProt Q93009)
Procedure, shortened: as §1

USP8 = molecular target: T5, USP8 (UniProt P40818)
T5 sequence (whole entry): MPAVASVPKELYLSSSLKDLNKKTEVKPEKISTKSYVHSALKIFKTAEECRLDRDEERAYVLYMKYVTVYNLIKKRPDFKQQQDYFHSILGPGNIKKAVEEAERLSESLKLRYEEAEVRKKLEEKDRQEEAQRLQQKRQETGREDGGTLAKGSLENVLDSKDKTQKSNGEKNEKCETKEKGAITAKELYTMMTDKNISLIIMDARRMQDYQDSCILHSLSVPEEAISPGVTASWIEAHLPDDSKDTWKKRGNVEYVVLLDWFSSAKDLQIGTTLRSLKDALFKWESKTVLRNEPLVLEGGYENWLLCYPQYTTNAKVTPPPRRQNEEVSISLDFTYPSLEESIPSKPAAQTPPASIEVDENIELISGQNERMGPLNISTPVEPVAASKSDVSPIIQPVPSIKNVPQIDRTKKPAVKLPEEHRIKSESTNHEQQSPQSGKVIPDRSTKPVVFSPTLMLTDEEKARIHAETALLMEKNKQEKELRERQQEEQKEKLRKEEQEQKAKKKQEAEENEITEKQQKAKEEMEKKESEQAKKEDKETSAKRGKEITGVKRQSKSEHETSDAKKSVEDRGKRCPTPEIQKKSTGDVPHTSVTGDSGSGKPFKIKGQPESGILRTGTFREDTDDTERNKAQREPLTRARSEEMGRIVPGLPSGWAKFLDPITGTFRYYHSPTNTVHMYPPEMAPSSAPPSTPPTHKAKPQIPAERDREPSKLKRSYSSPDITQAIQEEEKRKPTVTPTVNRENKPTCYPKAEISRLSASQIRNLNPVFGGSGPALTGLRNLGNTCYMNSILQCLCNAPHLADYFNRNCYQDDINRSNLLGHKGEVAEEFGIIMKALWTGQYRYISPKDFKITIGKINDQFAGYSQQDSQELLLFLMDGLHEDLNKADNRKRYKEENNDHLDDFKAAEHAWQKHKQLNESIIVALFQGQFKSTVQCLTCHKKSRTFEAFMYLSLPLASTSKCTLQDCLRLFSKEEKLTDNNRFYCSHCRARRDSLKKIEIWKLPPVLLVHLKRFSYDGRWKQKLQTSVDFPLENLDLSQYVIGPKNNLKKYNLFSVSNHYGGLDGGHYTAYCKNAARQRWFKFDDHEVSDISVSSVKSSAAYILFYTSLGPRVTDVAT
Procedure, shortened: as §1

Measured: log2 ratio of Biotin-Ahx-Ub-VS probe labelling

Chain of USP7 (Q93009 whole entry, looked up): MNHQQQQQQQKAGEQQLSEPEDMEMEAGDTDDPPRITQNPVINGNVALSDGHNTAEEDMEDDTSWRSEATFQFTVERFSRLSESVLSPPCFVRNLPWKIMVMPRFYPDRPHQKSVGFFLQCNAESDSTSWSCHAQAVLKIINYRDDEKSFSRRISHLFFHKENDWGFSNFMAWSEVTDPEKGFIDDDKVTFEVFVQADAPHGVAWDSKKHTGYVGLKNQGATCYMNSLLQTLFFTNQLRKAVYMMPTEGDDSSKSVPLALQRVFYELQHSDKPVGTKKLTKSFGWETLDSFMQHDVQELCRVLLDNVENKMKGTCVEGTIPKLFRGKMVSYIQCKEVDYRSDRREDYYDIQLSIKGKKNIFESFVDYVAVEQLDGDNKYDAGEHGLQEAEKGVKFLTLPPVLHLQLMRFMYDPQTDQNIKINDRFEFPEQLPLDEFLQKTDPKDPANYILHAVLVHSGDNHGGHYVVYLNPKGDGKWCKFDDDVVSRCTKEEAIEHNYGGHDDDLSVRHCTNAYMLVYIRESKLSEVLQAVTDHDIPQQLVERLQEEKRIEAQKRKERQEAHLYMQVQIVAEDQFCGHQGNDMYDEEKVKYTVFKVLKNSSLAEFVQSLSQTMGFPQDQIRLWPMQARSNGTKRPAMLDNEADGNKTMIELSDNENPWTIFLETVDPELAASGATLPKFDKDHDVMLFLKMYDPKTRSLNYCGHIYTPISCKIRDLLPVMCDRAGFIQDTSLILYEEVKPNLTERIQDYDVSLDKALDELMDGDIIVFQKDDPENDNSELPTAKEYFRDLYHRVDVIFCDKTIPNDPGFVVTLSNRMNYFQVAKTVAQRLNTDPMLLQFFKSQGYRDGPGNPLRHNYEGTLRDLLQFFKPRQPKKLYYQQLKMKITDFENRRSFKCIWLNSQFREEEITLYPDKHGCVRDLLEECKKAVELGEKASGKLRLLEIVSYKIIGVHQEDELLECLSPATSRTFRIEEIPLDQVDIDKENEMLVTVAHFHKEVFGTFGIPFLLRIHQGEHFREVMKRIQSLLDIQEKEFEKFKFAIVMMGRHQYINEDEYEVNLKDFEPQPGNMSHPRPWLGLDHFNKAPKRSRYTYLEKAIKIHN
Chain of USP54 (Q70EL1 whole entry): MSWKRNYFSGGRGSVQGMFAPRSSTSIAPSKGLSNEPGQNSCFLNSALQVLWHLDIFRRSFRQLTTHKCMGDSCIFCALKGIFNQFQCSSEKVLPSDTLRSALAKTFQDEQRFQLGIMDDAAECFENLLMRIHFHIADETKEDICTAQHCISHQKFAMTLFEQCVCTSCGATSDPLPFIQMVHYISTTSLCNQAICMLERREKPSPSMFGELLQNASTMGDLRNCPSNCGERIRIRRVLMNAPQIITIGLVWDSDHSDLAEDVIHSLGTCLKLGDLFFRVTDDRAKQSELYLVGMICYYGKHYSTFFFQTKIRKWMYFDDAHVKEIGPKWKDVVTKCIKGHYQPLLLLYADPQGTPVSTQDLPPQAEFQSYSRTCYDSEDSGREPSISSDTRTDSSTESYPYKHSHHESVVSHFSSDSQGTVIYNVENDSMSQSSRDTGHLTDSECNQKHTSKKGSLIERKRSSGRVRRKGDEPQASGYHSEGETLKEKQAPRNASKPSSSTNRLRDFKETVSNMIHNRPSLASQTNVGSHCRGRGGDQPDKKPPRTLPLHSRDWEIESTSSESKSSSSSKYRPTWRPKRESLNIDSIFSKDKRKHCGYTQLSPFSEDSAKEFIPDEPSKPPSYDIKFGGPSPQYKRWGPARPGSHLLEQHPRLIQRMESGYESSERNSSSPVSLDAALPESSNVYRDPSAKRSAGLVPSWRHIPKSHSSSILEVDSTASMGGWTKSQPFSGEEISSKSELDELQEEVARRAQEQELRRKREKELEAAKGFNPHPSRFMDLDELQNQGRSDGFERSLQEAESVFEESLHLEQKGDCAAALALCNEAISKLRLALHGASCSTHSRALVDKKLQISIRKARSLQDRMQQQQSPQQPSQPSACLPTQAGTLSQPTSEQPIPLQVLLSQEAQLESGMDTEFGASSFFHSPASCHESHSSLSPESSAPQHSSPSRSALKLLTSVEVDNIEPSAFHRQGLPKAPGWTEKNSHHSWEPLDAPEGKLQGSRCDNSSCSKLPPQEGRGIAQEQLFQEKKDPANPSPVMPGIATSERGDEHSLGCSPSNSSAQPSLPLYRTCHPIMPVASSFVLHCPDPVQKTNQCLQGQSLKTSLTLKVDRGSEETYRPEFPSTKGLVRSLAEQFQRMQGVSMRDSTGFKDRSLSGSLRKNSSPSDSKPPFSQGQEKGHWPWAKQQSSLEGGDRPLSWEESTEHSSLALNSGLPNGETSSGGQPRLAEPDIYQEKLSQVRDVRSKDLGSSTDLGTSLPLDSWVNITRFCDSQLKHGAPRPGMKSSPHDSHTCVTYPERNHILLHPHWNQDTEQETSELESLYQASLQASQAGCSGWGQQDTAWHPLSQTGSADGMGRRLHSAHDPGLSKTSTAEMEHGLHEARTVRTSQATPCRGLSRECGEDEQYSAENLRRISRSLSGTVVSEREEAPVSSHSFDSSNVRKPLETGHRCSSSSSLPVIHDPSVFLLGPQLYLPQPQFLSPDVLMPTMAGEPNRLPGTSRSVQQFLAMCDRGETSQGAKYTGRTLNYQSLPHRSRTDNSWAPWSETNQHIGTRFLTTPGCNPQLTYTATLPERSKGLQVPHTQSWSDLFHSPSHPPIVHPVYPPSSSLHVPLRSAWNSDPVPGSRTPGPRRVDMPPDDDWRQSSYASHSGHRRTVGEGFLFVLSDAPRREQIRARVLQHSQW
Chain of USP46 (P62068 whole entry): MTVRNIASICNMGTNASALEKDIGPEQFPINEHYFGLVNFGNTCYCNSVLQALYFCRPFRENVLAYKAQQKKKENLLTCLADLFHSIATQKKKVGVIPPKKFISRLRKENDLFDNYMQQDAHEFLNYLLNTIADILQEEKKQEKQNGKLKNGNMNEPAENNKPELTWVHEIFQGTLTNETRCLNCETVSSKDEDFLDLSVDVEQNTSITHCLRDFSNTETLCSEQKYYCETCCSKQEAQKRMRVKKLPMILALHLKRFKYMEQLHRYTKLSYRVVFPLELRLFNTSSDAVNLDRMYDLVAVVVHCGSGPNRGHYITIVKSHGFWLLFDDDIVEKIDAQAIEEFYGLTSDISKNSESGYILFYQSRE

Cc1cccc(NC(=O)[C@@H]2CCCN2C(=O)CCl)n1
inactive: USP42 0.315 | USP46 -0.247 | USP47 -0.448 | USP48 -0.474 | USP5 0.305 | USP54 0.236 | USP7 -0.502 | USP8 -0.358
